Laboratory results reported in PubChem BioAssay (Tox21).
Records with an inconclusive call do not appear. Active and inactive are the calls of the source. Unless noted, calls come from the whole dose curve; as a rule, active = well fitted curve in the direction sought with a large enough effect in the repeat runs; inconclusive = weak or mixed curves; inactive = no such curve, though single readings can be large; an effect the other way counts as inactive or inconclusive.

What was measured:
[1] = qHTS assay to identify small molecule antagonists of the androgen receptor (AR) signaling pathway using the MDA cell line in the presence of 0.5 nM R1881 - cell viability counter screen (AID 1259242); note: nearly all actives have a fitted effect of over 45% in size
In short: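 Steps: plate MDA-kb2 cells, rest 5 hr at 37C without CO2; pin in compounds in DMSO; add R1881 to 0.5 nM final; incubate 16 hr; add CellTiter-Fluor, 30 min; read fluorescence.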

[2] = target: Estrogen receptor (Homo sapiens) (UniProt P03372); test: qHTS assay to identify small molecule antagonists of the estrogen receptor alpha (ER-alpha) signaling pathway using the BG1 cell line in the presence of 0.1 nM 17-beta-estradiol (AID 1259244); note: nearly all actives have a fitted effect of over 50% in size
Estrogen receptor (Homo sapiens), sequence (P03372 whole entry, looked up): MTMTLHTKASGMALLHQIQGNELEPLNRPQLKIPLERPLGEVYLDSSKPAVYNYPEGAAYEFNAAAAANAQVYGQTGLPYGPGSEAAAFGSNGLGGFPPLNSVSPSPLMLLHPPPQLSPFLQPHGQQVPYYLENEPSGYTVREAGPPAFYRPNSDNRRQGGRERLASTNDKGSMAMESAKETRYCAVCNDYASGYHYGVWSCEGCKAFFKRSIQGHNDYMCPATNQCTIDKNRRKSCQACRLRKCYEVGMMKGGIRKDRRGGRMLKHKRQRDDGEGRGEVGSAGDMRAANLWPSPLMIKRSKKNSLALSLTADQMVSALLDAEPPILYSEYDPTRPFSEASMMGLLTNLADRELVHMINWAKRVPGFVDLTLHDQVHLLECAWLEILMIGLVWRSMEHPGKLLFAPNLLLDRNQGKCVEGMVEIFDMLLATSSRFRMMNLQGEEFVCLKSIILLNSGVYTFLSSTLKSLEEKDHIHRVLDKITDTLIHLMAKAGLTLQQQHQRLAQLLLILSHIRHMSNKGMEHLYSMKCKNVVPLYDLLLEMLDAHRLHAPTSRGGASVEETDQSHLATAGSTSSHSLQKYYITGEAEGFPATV
In short: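 Antagonist mode: compounds in DMSO are pinned onto VM7Luc4E2 reporter cells, 0.1 nM final 17beta-estradiol is added, and after 22 h at 37C luciferase luminescence is measured with ONE-Glo.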

[3] = qHTS assay to identify small molecule phospholipidosis (PLD) inducers (AID 1259344; active = well fitted curve in the direction sought with a large enough effect; an effect the other way counts as inactive or inconclusive)
In short: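 Image-based: LipidTOX Red pit count/intensity per well and per cell; HepG2, 24 h compound at 37 C, PFA fixation, Hoechst counterstain.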

[4] = qHTS assay to identify small molecule HDAC inhibitors (AID 1259364); note: potency is the fitted concentration of half-maximal effect;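 note: wild-type HCT-116 cells with endogenous class I/II HDAC activity; nearly all actives have a fitted effect of over 45% in size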; for activity change, negative = inhibition: top concentration of the series differs between compounds
In short: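 Cells (HCT-116, wild type) are seeded at 1,500 per well, incubated overnight, treated with compound in DMSO for 2 hr, then developed with HDAC-Glo I/II reagent for 30 min at room temperature.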

[5] = qHTS assay to identify small molecule HDAC inhibitors - cell viability counter screen (AID 1259365); note: series mostly up to about 92 µM; nearly all actives have a fitted effect of over 50% in size
In short: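 Viability readout: CellTiter-Glo luminescence. Wild-type HCT-116 cells, 2hr compound treatment following overnight attachment at 37 C.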

[6] = qHTS assay to identify small molecule agonists of the sonic hedgehog signaling (Shh) pathway - cell viability counter screen (AID 1259366); note: nearly all actives have a fitted effect of over 50% in size
In short: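 Viability measured fluorometrically (CellTiter-Fluor, 1hr, 37C) in 3T3 Gli1-Luc reporter cells after 23hr compound exposure within a 24hr incubation at 37C/5% CO2.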

[7] = qHTS assay to identify small molecule antagonists of the sonic hedgehog signaling (Shh) pathway - cell viability counter screen (AID 1259367); note: nearly all actives have a fitted effect of over 55% in size
In short: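 Tox21 library chemicals were tested on a Gli1-Luc NIH/3T3 clone (2,000 cells/well) stimulated by conditioned medium; viability was quantified as fluorescence from CellTiter-Fluor reagent added at 23 hr.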

[8] = qHTS assay to identify small molecule agonists of the sonic hedgehog signaling (Shh) pathway (AID 1259368; calls by dose curve; note: nearly all actives have a fitted effect of over 15% in size; note: potency is the fitted concentration of half-maximal effect;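 for activity change: NIH/3T3-derived 3T3Gli1-Luc cells carrying a stable Gli1-driven firefly luciferase reporter; series mostly up to about 92 µM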)
In short: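 Cells of a mouse NIH/3T3 clone stably expressing luciferase under the Gli1 transcriptional response element are exposed to test chemicals for 24 hr at 37 C. Pathway activation is detected as a rise in luminescence.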

[9] = qHTS assay to identify small molecule antagonists of the sonic hedgehog signaling (Shh) pathway (AID 1259369; calls by dose curve; note: nearly all actives have a fitted effect of over 45% in size)
In short: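 Cells are plated and held 4hr at 37 C, compounds (DMSO) are pinned in, conditioned medium is added to stimulate the pathway, and after 24hr luciferase reagent is added for 30min before luminescence is read.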

[10] = qHTS assay to identify small molecule agonists of the androgen receptor (AR) signaling pathway in the presence of an antagonist - cell viability counter screen (AID 1259379);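 note: MDA-kb2 human breast cancer cells carrying an MMTV luciferase reporter; series mostly up to about 92 µM; nearly all actives have a fitted effect of over 25% in size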
In short: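 Cytotoxicity is assessed by CellTiter-Fluor in MDA-kb2 cells carrying an MMTV-driven luciferase reporter. Cells receive 3.0uM nilutamide plus compounds at 15 concentrations and incubate 16 hr at 37C without CO2 before fluorescence reading.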

[11] = qHTS assay to identify small molecule agonists of the estrogen receptor beta (ER-beta) signaling pathway - cell viability counter screen (AID 1259380); note: nearly all actives have a fitted effect of over 30% in size
In short: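 Cytotoxicity is measured in parallel with the reporter screen: after 16 hr compound exposure at 37C and a 2 hr LiveBLAzer step, CellTiter-Glo is added to the same ER-beta-UAS-bla HEK293T wells and luminescence read after 30 min.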

[12] = qHTS assay to identify small molecule antagonists of the estrogen receptor beta (ER-beta) signaling pathway - cell viability counter screen (AID 1259382); note: series mostly up to about 92 µM; nearly all actives have a fitted effect of over 55% in size
In short: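 Cytotoxicity counter screen multiplexed with the beta-lactamase antagonist assay: GripTite HEK293T ER-beta-bla cells were treated 16 hr with test chemicals in the presence of 1nM 17-beta-estradiol, and viability was measured by CellTiter-Glo.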

[13] = target: Estrogen receptor (Homo sapiens) (UniProt P03372); test: qHTS assay to identify small molecule agonists of the estrogen receptor alpha (ER-alpha) signaling pathway in the presence of an antagonist (AID 1259383; calls by dose curve; note: top concentration of the series differs between compounds; nearly all actives have a fitted effect of over 15% in size)
In short: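 Agonist-mode confirmation in the presence of the ER antagonist ICI-182,780 at 10.0nM final. Breast-derived VM7Luc4E2 reporter cells were exposed to compounds for 22hr, and ERE-driven luciferase was quantified by luminescence.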

[14] = qHTS assay to identify small molecule agonists or antagonists of the thyroid stimulating hormone receptor (TSHR) signaling pathway - wild type cell line counter screen (AID 1259384; calls by dose curve)
In short: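 Wild-type Hek293 cells, 800/well, 18 h at 37C, then compound with Ro20-1724 for 30 min RT. cAMP by HTRF (cAMP-d2/anti-cAMP cryptate), 1 h RT, fluorescence read. 15 concentrations, triplicates.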

[15] = target: Thyrotropin receptor (Homo sapiens) (UniProt P16473); test: qHTS assay to identify small molecule antagonists of the thyroid stimulating hormone receptor (TSHR) signaling pathway (AID 1259385; calls by dose curve; note: nearly all actives have a fitted effect of over 20% in size)
Thyrotropin receptor (Homo sapiens), sequence (P16473 whole entry, looked up): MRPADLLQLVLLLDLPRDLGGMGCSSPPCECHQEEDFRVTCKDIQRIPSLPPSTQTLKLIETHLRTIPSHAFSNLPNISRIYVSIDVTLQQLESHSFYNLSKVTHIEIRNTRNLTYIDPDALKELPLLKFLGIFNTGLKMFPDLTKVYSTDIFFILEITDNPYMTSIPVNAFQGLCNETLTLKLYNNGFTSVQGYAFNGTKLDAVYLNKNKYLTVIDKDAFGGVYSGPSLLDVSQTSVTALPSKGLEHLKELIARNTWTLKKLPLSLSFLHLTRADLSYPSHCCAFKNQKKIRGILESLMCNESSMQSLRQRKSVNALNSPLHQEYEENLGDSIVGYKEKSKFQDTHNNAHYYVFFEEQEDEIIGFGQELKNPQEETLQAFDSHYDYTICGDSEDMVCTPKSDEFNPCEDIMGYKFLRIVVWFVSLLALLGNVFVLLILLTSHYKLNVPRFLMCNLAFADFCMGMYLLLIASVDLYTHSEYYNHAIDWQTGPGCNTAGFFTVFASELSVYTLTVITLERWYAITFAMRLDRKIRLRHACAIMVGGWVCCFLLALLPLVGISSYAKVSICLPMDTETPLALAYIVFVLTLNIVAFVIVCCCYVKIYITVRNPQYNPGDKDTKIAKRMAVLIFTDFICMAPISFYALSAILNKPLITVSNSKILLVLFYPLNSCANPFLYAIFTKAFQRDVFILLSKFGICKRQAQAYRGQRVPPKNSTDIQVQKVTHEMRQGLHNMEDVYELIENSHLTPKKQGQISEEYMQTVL
In short: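 TSHR-HEK293 cells (800/well) plated 18 h, then compounds with Ro20-1724 and TSH at 1.5 ng/mL final, 30 min at room temperature. cAMP quantified by HTRF (cAMP-d2/anti-cAMP-cryptate, 1 h); 15 concentrations in triplicate.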

[16] = qHTS assay to identify small molecule agonists of the estrogen receptor alpha (ER-alpha) signaling pathway in the presence of an antagonist - cell viability counter screen (AID 1259386);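 note: series mostly up to about 92 µM; cells exposed to compounds for 22 h at 37 °C before the viability read; nearly all actives have a fitted effect of over 30% in size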
In short: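 Cytotoxicity was measured in parallel with the ERE-luciferase agonist screen, in the same wells. The cells were VM7Luc4E2, which endogenously express ER-alpha, and treatment was with compounds plus 10.0nM ICI-182,780 for 22hr.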

[17] = target: Estrogen receptor beta (Homo sapiens) (UniProt Q92731); test: qHTS assay to identify small molecule agonists of the estrogen receptor beta (ER-beta) signaling pathway (AID 1259377; active = well fitted activation curve with a large enough effect in the signal ratio in the repeat runs, not every such curve was filed as active; the % refers to the signal ratio)
Estrogen receptor beta (Homo sapiens), sequence (Q92731 whole entry, looked up): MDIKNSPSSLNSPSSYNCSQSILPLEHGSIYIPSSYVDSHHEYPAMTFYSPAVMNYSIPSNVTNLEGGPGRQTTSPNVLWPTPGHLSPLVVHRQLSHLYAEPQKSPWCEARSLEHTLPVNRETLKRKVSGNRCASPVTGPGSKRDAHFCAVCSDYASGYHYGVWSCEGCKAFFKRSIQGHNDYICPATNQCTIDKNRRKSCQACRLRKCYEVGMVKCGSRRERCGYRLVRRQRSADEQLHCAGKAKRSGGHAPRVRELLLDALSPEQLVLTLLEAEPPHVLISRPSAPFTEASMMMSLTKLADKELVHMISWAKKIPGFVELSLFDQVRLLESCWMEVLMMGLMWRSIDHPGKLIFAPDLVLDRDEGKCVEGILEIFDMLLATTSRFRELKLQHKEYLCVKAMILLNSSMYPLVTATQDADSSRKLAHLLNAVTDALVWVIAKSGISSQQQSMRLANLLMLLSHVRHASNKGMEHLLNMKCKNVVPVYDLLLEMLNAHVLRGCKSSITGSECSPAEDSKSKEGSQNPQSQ
In short: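 A UAS-controlled beta-lactamase reporter in ER-beta-UAS-bla HEK293T cells reports receptor activation. Compounds act for 16 hr at 37C in 2% charcoal-stripped serum, and a FRET substrate is read by fluorescence after 2 hours.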

[18] = target: Estrogen receptor beta (Homo sapiens) (UniProt Q92731); test: qHTS assay to identify small molecule antagonists of the estrogen receptor beta (ER-beta) signaling pathway (AID 1259378; active = well fitted inhibition curve with a large enough effect in the signal ratio in the repeat runs, not every such curve was filed as active; the % refers to the signal ratio)
In short: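 ER-beta-UAS-bla HEK293T cells in 2% charcoal-stripped FBS medium treated with compound plus 1nM final 17-beta-estradiol for 16 hr at 37C. Beta-lactamase reporter read by FRET substrate fluorescence after 2 hours at room temperature.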
% is set by controls: 0 for no effect and ±100 for the full control effect.

Cc1c(F)c(N2CCNC(C)C2)cc2c1c(=O)c(C(=O)O)cn2C1CC1 (stereo unspecified)
inactive: Potency [1] | Potency [2] | Potency [3] | Potency [4] | Potency [5] | Potency [6] | Potency [7] | Potency [8] | Potency [9] | Potency [10] | Potency [11] | Potency [12] | Potency [13] | outcome [14] | Potency [15] | Potency [16]

Cc1ccc(C(C)C)cc2c(C)ccc1-2
inactive: Potency [1] | Potency [2] | Potency [3] | Potency [4] | Potency [5] | Potency [6] | Potency [7] | Potency [8] | Potency [9] | Potency [17] | Potency [10] | Potency [11] | Potency [12] | Potency [15] | Potency [16]

C[C@H]1NCc2cc(-c3ccc4c(=O)c(C(=O)O)cn(C5CC5)c4c3OC(F)F)ccc21
inactive: viability change, negative = cytotoxic [1] -0.218% [at 19 µM] | activity change, negative = inhibition [2] -8.57% [at 19 µM] | Potency [3] | activity change, negative = inhibition [4] -0.849% [at 19 µM] | activity change, negative = cytotoxicity [5] 0.0413% [at 19 µM] | viability change, negative = cytotoxic [6] 2.18% [at 19 µM] | viability change, negative = cytotoxic [7] -2.69% [at 19 µM] | activity change [8] -0.818% [at 18.9 µM, hits give high values] | activity change, negative = inhibition [9] 4.27% [at 19 µM] | activity change, negative = cytotoxicity [10] -2.32% [at 19 µM] | activity change, negative = cytotoxicity [11] -4.82% [at 19 µM] | activity change, negative = cytotoxicity [12] 2.92% [at 19 µM] | cAMP activity change [14] -2.09% [at 18.9 µM] | activity change, negative = inhibition [15] 6.84% [at 19 µM] | activity change, negative = cytotoxicity [16] 1.35% [at 19 µM]

CCCCCCCC
inactive: Potency [1] | Potency [2] | Potency [4] | Potency [5] | Potency [6] | Potency [7] | Potency [8] | Potency [9] | Potency [10] | Potency [11] | Potency [12] | Potency [15]

CCn1c2ccccc2c2cc([N+](=O)[O-])ccc21
inactive: Potency [1] | Potency [2] | Potency [4] | Potency [5] | Potency [6] | Potency [7] | Potency [8] | Potency [9] | Potency [10] | Potency [11] | Potency [12] | Potency [16]

CCCCNS(=O)(=O)c1ccc(C)cc1
inactive: Potency [1] | Potency [2] | Potency [4] | Potency [5] | Potency [6] | Potency [7] | Potency [8] | Potency [9] | Potency [10] | Potency [12] | Potency [13] | Potency [16]

C#Cc1ccc(-c2ccccc2F)cc1
inactive: Potency [1] | Potency [2] | Potency [4] | Potency [5] | Potency [6] | Potency [7] | Potency [8] | Potency [9] | Potency [10] | Potency [11] | Potency [12] | Potency [13] | outcome [14] | Potency [15] | Potency [16]

COc1ccc(-c2coc3cc(O)ccc3c2=O)cc1
inactive: Potency [1] | Potency [2] | Potency [5] | Potency [6] | Potency [7] | Potency [10] | Potency [11] | Potency [12] | outcome [14] | Potency [15] | Potency [16]
active: Potency [4] 1.54 µM | Potency [8] 9.69 µM

[Cu+]
inactive: Potency [1] | Potency [2] | Potency [4] | Potency [5] | Potency [6] | Potency [7] | Potency [8] | Potency [9] | Potency [17] | Potency [10] | Potency [12] | Potency [13] | outcome [14]

CCO[Si](OCC)(OCC)OCC
inactive: Potency [1] | Potency [2] | Potency [4] | Potency [5] | Potency [6] | Potency [7] | Potency [8] | Potency [9] | Potency [17] | Potency [10] | Potency [11] | Potency [12] | Potency [13] | outcome [14] | Potency [15] | Potency [16]

COC(=O)c1ccccc1C
inactive: Potency [1] | Potency [2] | Potency [4] | Potency [5] | Potency [6] | Potency [7] | Potency [8] | Potency [9] | Potency [17] | Potency [10] | Potency [12] | Potency [13] | outcome [14] | Potency [15]

CCCC1CCC(=O)CC1
inactive: Potency [1] | Potency [2] | Potency [4] | Potency [5] | Potency [6] | Potency [7] | Potency [8] | Potency [17] | Potency [10] | Potency [11] | Potency [12] | Potency [13] | Potency [16]

C=Cc1ccccc1C=C
inactive: Potency [1] | Potency [2] | Potency [4] | Potency [5] | Potency [6] | Potency [7] | Potency [8] | Potency [9] | Potency [17] | Potency [18] | Potency [10] | Potency [12] | Potency [13] | outcome [14] | Potency [15] | Potency [16]

CC1=Nc2ccccc2C1(C)C
inactive: Potency [1] | Potency [2] | Potency [4] | Potency [5] | Potency [6] | Potency [7] | Potency [8] | Potency [9] | Potency [17] | Potency [11] | Potency [12] | outcome [14] | Potency [15] | Potency [16]

COc1cc(/C=C/c2ccccc2)oc(=O)c1
inactive: Potency [1] | Potency [2] | Potency [5] | Potency [6] | Potency [7] | Potency [9] | Potency [10] | Potency [12] | Potency [13] | outcome [14] | Potency [15]
active: Potency [4] 11.2 µM | Potency [8] 2.52 µM

COc1ccc2c(c1)c(CC(=O)OC/C=C(\C)CC/C=C(\C)CCC=C(C)C)c(C)n2C(=O)c1ccc(Cl)cc1
inactive: Potency [1] | Potency [2] | Potency [4] | Potency [5] | Potency [6] | Potency [7] | Potency [8] | Potency [9] | Potency [10] | Potency [11] | Potency [12] | Potency [15]
